From PubChem BioAssay AID623972 (The Scripps Research Institute Molecular Screening Center, 2012)
Several values for one entry are separate records, joined by “and”; a condition that tells them apart may be missing. Identical values can stand only once. Unmarked numbers belong to inactive results. Activity calls are given as the source filed them. No rule for the calls is given here.

experiment: DNA binding via ethidium displacement, late-stage follow-up, artefact control for HCV NS3 helicase inhibitor project, biochemical, fluorescence, ethidium bromide (AID 623972)

Row | Structure (SMILES) | IC50
1 | Cc1ccc2nc(-c3ccc4nc(-c5ccc(N)cc5)sc4c3)sc2c1S(=O)(=O)O | > 100 µM
2 | Cc1ccc2nc(-c3ccc4nc(-c5ccc6nc(-c7ccc(N)cc7)sc6c5)sc4c3)sc2c1S(=O)(=O)O (tested in a mixture with another compound) | 73 µM (active)
3 | CN1CCN(Cc2cc(CN3CCN(C)CC3)c(O)c(=O)c(CN3CCN(C)CC3)c2)CC1 | 31 µM (active)
4 | Cc1cc2sc(-c3ccc(N)cc3)nc2cc1S(=O)(=O)O | > 100 µM
5 | CCN(CC)c1ccc(-c2nc3ccc(C)c(S(=O)(=O)O)c3s2)cc1 | > 100 µM
6 | CCN(CC)c1ccc(-c2nc3ccc(-c4nc5ccc(C)c(S(=O)(=O)O)c5s4)cc3s2)cc1 | > 100 µM
7 | Cc1cc(C(O)(c2ccc(Nc3ccccc3)cc2)c2ccc(Nc3ccc(S(=O)(=O)O)cc3)cc2)ccc1N (stereo not drawn) | 4 µM (active)
8 | COc1cccc2c(=O)c3cc(Cl)cc(C(=O)Nc4cc(Cl)ccn4)c3[nH]c12 | > 100 µM
9 | Cc1cc2sc(-c3ccc4nc(-c5ccc(N)cc5)sc4c3)nc2cc1S(=O)(=O)O | > 100 µM
10 | Cc1ccc2nc(-c3ccc4nc(-c5ccc6nc(-c7ccc(N)cc7)sc6c5)sc4c3)sc2c1S(=O)(=O)O | 55 µM (active)
11 | CCOc1ccc2c(NNC(=O)c3cnccn3)c3c(nc2c1)CCCC3 | > 100 µM
12 | Cc1ccc2nc(-c3ccc4nc(-c5ccc6nc(-c7ccc8nc(-c9ccc(N)cc9)sc8c7)sc6c5)sc4c3)sc2c1S(=O)(=O)O | 15 µM (active) and 76 µM (active)
13 | Cc1ccc2nc(-c3ccc(N)cc3)sc2c1S(=O)(=O)O | > 100 µM
